Experiment in all cases: NCI-60 one-dose screen, 48 h (100 = growth as untreated, 0 = no growth, -100 = all killed)
Conditions in all cases: 10 µM unless noted

For assay [1], the system named is HCT-15 colon.
Assay [2] deals with HT29 colon.
Assay [3] deals with SNB-75 CNS.
Assay [4] concerns SNB-19 CNS.
Assay [5] deals with U251 CNS.
Assay [6] concerns PC-3 prostate.
Assay [7] relates to SK-MEL-5 melanoma.
For assay [8], the system named is UACC-62 melanoma.
Assay [9] has as its system LOX IMVI melanoma.
For assay [10], the system named is SK-MEL-28 melanoma.
Assay [11] deals with SK-MEL-2 melanoma.
Assay [12] deals with EKVX NSCLC.
The subject of assay [13] is SN12C renal.
Assay [14] deals with UO-31 renal.
Assay [15] relates to TK-10 renal.
Assay [16] relates to ACHN renal.
The subject of assay [17] is CAKI-1 renal.
The subject of assay [18] is A498 renal.
Assay [19] concerns CCRF-CEM leukemia.
Assay [20] deals with MOLT-4 leukemia.

The structures appear in SMILES notation. Compounds without any hit were thinned out: in the full panel of roughly 83,000, 20% have a hit.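 Negative percent growth values reflect cell death: -40 means 40% of the cells present at the start died, and -100 means all died.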 Unmarked numbers belong to inactive results. Calls of active or inactive are those of the source. How the source made its calls: active means growth percent below 10; inactive means the rest.

As to `CCCCCc1ccc(S(=O)(=O)Nc2cc(-c3csc(NC(C)=O)n3)ccc2N2CCN(C)CC2)cc1`, the growth is 4% (active) in assay [1]; 5.9% (active) in assay [2]; 37.3% in assay [3]; 74.6% in assay [4]; 12.2% in [5]; 41.2% in assay [6]. Besides, the growth was 30.2% in assay [7]; -56.2% (active) in assay [8]; -95.4% (active) in [9]; -80.2% (active) in assay [10]; 81.3% in assay [11]; 78.2% in assay [12]. Moreover, the growth is 61.4% in assay [13]; 49.4% in assay [14]; 99.3% in assay [15]; 54.6% in [16]; 64.1% in [17]; 66.2% in assay [18]. In addition, the growth is 29.8% in assay [19] and 12.4% in assay [20].

With `COC12C=C/C(=C(/C(=O)OCCSc3ccnn3C)C(=O)CCCCCCCCC3(OC)C=C/C(=C(/C(=O)OCCSc4ccnn4C)C(=O)CCCCCCCC1)O3)O2`, the growth in [1] is -19.5% (active); in assay [2] it was 11.9%; in assay [3], 56.8%; in [4], 32.9%; in [5], -3.32% (active); in [6], 15.8%. In addition, the growth is -70% (active) in assay [7]; -56.3% (active) in assay [8]; -68.6% (active) in assay [9]; -9.65% (active) in assay [10]; 12.3% in assay [11]; 9.41% (active) in assay [12]. Moreover, the growth in assay [13] was -4.94% (active); in assay [14], 14.8%; in [15] it was 39.9%; in [16], 4.65% (active); in [17] it was 26.6%; in assay [18] it was -53.5% (active). The growth in assay [19] is 11.1%; in assay [20] it was -0.956% (active).

As to `CSc1ccc2c3c(n(C[C@H](O)CO)c(=O)c2c1)-c1ccccc1C3=O`, the growth in [1] is 18.6%; in assay [2], 16.5%; in assay [3], 61.2%; in [4], 32.6%; in assay [5] it was 14.2%; in assay [6], 44.5%. Besides, the growth in [7] is 44.3%; in assay [8], 37.5%; in assay [9] it was -3.11% (active); in [10], 72.3%; in assay [11], 104%; in [12] it was 77.1%. Further, the growth in assay [13] is 23.1%; in [14] it was 19.9%; in assay [15], 70.7%; in assay [16], -41% (active); in [17], 27.9%; in [18], 52.3%. In addition, the growth is -4.25% (active) in assay [19] and -17.8% (active) in assay [20].

Regarding `CNC(=O)c1cc(Oc2ccc3c(c2)sc2nc(-c4ccc(Cl)c(C(F)(F)F)c4)cn23)ccn1`, the growth was 65% in [1]; 56% in assay [2]; 81.4% in [3]; 77.2% in [4]; 71.9% in assay [5]; 45.3% in [6]. Further, the growth was 18.8% in assay [7]; 60.6% in assay [8]; 50% in [9]; 80.1% in [10]; 59.4% in assay [11]; 46.7% in [12]. The growth in [13] is 64.4%; in assay [14] it was 58.8%; in [15], 48.3%; in assay [16], 62.9%; in assay [17] it was 74.1%; in assay [18] it was 50.6%. Moreover, the growth is 47.4% in assay [19] and 41.6% in assay [20].

As for `CCN(CC)CCOc1ccc(/C(=C(\C)Cc2ccc(OC)cc2)c2ccc(OC(=O)NCc3ccccc3)cc2)cc1`, the growth is 15.1% in assay [1]; -34.8% (active) in [2]; 59.4% in assay [3]; 66.9% in assay [4]; 32.4% in assay [5]; 46.2% in [6]. Also, the growth in [7] is 26.5%; in [8] it was 34.3%; in assay [9], 37.2%; in [10] it was 38%; in [11], 69.1%; in assay [12], 73%. Besides, the growth in [13] is 74.7%; in [14], 46.3%; in assay [15] it was 71.4%; in assay [16], 81.4%; in [17] it was 69.3%; in [18] it was 84.8%. Further, the growth was 23.1% in assay [19] and 1.91% (active) in assay [20].

For the molecule `CN(C)CCC(=O)C1CC1`, the growth was 106% in [1]; 99.3% in assay [2]; 102% in assay [3]; 96% in assay [4]; 102% in [5]; 99.2% in assay [6]. Further, the growth was 106% in assay [7]; 99.2% in assay [8]; 99% in [9]; 107% in [10]; 111% in [11]; 111% in [12]. Further, the growth in assay [13] is 98.9%; in assay [14] it was 75.9%; in [15] it was 113%; in [16], 103%; in [17], 102%; in assay [18], 106%. In addition, the growth in assay [19] was 103%; in assay [20] it was 96.9%.

For the molecule `CC1=C2CC/C(C)=C/CC[C@]3(C)O[C@H]3CC/C(C)=C/[C@H]2OC1`, the growth is 97.9% in [1]; 94.7% in assay [2]; 86.6% in [3]; 98.5% in [4]; 94.7% in assay [5]; 87.5% in [6]. Besides, the growth is 108% in [7]; 92.1% in [8]; 101% in assay [9]; 96.5% in [10]; 92.6% in [11]; 103% in assay [12]. Further, the growth in [13] is 95.5%; in [14] it was 84.7%; in assay [15], 100%; in [16], 90.9%; in assay [17], 87%; in [18] it was 97%. Further, the growth in assay [19] is 84.9%; in [20] it was 86.5%.

Source of the values: PubChem BioAssay (NCI).
